From PubChem
Shown are actives, neighbours in structure and some others; about 8.9% of the full set was active somewhere.
KB-3-1 tox: qHTS assay for MDR1-selective chemotherapeutics: Primary screen using the parental adenocarcinoma cell KB-3-1 | KB-3-1 viability, CellTiter-Glo ATP luminescence, 72 h | Potency, µM (titrated, usually from 46.1 µM), actives largely listed as cytotoxic | 1.4% of 400,000 active; also: potency is read from the fitted curve at half-maximal effect; % is scaled to controls: 0 for no effect and ±100 for the full control effect; nearly all actives have a fitted effect of over 60% in size
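Parental KB-3-1 adenocarcinoma cells in phenol-red-free DMEM with 10% FBS were pin-treated with compounds at several concentrations, incubated 72 h at 37 °C, and viability read by CellTiter-Glo luminescence; concentration-effect curves were fitted after normalization.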
MCF10A rerep: A quantitative high throughput screen for small molecules that induce DNA re-replication in MCF 10a normal breast cells | 2.9% of 350,000 active | MCF 10A DNA re-replication, Hoechst nuclear intensity, 48 h | Potency, µM (titrated, usually from 46.1 µM), for the others: at the top dose activity, positive = re-replication, hits mostly activators; also: potency is read from the fitted curve at half-maximal effect; % of control where 0% means no effect; nearly all actives have a fitted effect of over 50% in size
KB-V1 MDR tox: qHTS assay for MDR1-selective chemotherapeutics: Primary screen using the drug-selected MDR subline cells KB-V1. KB-V1 MDR cells viability, CellTiter-Glo, 72 h. Potency, µM (highest dose often 46.1 µM), actives largely listed as cytotoxic. 3.4% of 400,000 active. AID 1347076, 2019; also: potency is read from the fitted curve at half-maximal effect; % is scaled to controls: 0 for no effect and ±100 for the full control effect; nearly all actives have a fitted effect of over 60% in size
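Following 72 h at 37 degrees C with compound, KB-V1 cell viability was read by CellTiter-Glo luminescence, medium being phenol-red-free DMEM plus 10% FBS; concentration-response parameters came from normalized, curve-fitted qHTS data.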
D3 antag: qHTS of D3 Dopamine Receptor Antagonist: qHTS; D3R cells, DiscoveRx beta-arrestin luminescence, antagonist mode; hits give low values; max response, negative = inhibition, %; 2.5% of 360,000 active; AID 652054, 2013; in the data active = max response below about -50%; inconclusive = no clear call, values can overlap the other calls; also: % is scaled to controls: 0 for no effect and ±100 for the full control effect
Target sequence (P35462 whole entry, looked up): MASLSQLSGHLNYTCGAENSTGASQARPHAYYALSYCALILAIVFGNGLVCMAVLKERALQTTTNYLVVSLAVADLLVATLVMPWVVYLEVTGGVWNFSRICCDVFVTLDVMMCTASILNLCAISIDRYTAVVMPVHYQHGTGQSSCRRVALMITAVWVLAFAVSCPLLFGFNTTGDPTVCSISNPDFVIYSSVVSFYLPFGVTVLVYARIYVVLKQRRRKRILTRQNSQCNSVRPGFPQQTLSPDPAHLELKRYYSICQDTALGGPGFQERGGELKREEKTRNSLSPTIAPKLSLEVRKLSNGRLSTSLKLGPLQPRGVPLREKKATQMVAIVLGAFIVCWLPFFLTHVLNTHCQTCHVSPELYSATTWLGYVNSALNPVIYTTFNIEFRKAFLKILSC
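Cells expressing the human receptor were seeded at 1500 cells/well, incubated overnight at 37 degrees C in 5% CO2, then exposed to library compounds with dopamine controls for 90 minutes at 37 degrees C before luminescent detection.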
SW480 rerep: A quantitative high throughput screen for small molecules that induce DNA re-replication in SW480 colon adenocarcinoma cells. Potency, µM (top dose mostly 46.1 µM), inactives show top-dose re-replication activation, usual class: activators. 1.8% of 340,000 active. SW480 DNA re-replication, Hoechst DNA content imaging, 48 h. AID 624297, 2012; also: potency is read from the fitted curve at half-maximal effect; % of control where 0% means no effect; nearly all actives have a fitted effect of over 55% in size
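Hoechst fluorescence of nuclei (405 nm excitation, 500-530 nm emission) measured by plate-scanning imager after 48 hr compound exposure at 37 C; re-replication scored as increased number of nuclei with elevated intensity.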
D3 ag: qHTS of D3 Dopamine Receptor Agonist: qHTS | D(3) dopamine receptor (Homo sapiens), P35462 | 0.58% of 410,000 active | D3R DiscoveRx beta-arrestin cells, luminescence, 90 min | AID 652048, 2013 | max activation, %; in the data active = max activation above about 30%; also: 0% is about no effect
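Agonist mode: compounds and dopamine controls were applied to plated cells for 90 min at 37 degrees C after an overnight attachment at 1500 cells/well. Luminescent read-out followed 30 - 60 minutes at room temperature with DiscoveRx detection reagent.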
An asterisk follows results filed as active. Unless noted, calls follow the shape of the dose curve; as a rule, active = well fitted curve in the direction sought with a large enough effect; inconclusive = small, poorly fitted or top-dose-only effect, or another doubt; inactive = no such curve, though single readings can be large; an effect the other way counts as inactive or inconclusive.

Results for C=Cc1cc(OC)c2c(c1)c(=O)oc1c2cc(OC)c2c(O)ccc(C3OC(C)C(O)C(C)(O)C3O)c21 (configuration not stated) ?
KB-3-1 tox: inconclusive; MCF10A rerep: 3.66µM*; KB-V1 MDR tox: 18.4µM*; D3 antag: inconclusive; SW480 rerep: 8.2µM*; D3 ag: -11.0

What do the screens show for `O=C(C1CCCO1)N1CCC2(CC1)OCCO2` (configuration not stated)?
KB-3-1 tox: inactive; MCF10A rerep: -2.2%; KB-V1 MDR tox: inactive; D3 antag: -59.5*; SW480 rerep: -9.2%; D3 ag: 13.7

Results for COc1ccc(/C=C/C(=O)c2c(O)n(CCC3=CCCCC3)c(=O)[nH]c2=O)cc1 ?
KB-3-1 tox: 20.6µM*; MCF10A rerep: 7.31µM*; KB-V1 MDR tox: 10.3µM*; D3 antag: 1.7; SW480 rerep: -1.3%; D3 ag: 0.5

What do the screens show for `CCCCCn1c(NC(=O)c2ccco2)c(C(=O)OCC)c2nc3ccccc3nc21`?
KB-3-1 tox: inactive; MCF10A rerep: 5.8µM*; KB-V1 MDR tox: inactive; D3 antag: inconclusive; SW480 rerep: 3.66µM*; D3 ag: -15.3

Results for C[C@H]1CC[C@]2(NC1)O[C@H]1C[C@H]3[C@@H]4CC[C@H]5C[C@@H](O)CC[C@]5(C)[C@H]4CC[C@]3(C)[C@H]1[C@@H]2C ?
D3 ag: -20.2

Results for Oc1ccc(Cl)cc1Sc1cc(Cl)ccc1O ?
KB-3-1 tox: inconclusive; MCF10A rerep: inconclusive; KB-V1 MDR tox: inconclusive; D3 antag: -16.0; SW480 rerep: inconclusive; D3 ag: -11.1

Results for C/C=C(\CC)C(=O)NC(N)=O ?
D3 ag: 1.1

Results for Clc1ccc(C2(Cn3cncn3)OCCO2)c(Cl)c1 ?
MCF10A rerep: 5.5%; SW480 rerep: 1.6%; D3 ag: -12.0

What do the screens show for `CNc1ccc(C(=O)CC(O)CCC(C)C2OC(=O)CC(O)CC(=O)CC(O)CC(O)CC(O)CC(O)CC3(O)CC(O)C(C(=O)OC)C(CC(O[C@@H]4OC(C)C(O)C(N)C4O)/C=C/C=C/C=C/C=C/C=C/C=C/C=C/C2C)O3)cc1` (some centres not stated)?
MCF10A rerep: -3.3%; SW480 rerep: -0.6%

What do the screens show for `CC(C)C(Br)C(=O)NC(N)=O` (configuration not stated)?
MCF10A rerep: 1.8%; SW480 rerep: -2.7%; D3 ag: 13.6

What do the screens show for `Cc1cccc(CN2C(=O)CN=C(c3ccccc3)c3ccccc32)c1`?
D3 ag: -15.8

How did O=C1NCN(c2ccccc2)C12CCNCC2 do in these assays?
KB-3-1 tox: inactive; MCF10A rerep: 3.6%; KB-V1 MDR tox: inactive; D3 antag: -86.1*; SW480 rerep: -10.5%; D3 ag: -32.9

How did CNC(=O)O/N=C/C(C)(C)S(C)=O (configuration not stated) do in these assays?
KB-3-1 tox: inactive; KB-V1 MDR tox: inactive

Results for COc1cc2cc(C(=O)N3CC(COS(C)(=O)=O)c4ccc(O)cc43)[nH]c2c(OC)c1OC (configuration not stated) ?
KB-3-1 tox: inconclusive; MCF10A rerep: -7.3%; KB-V1 MDR tox: 0.0092µM*; D3 antag: -21.2; SW480 rerep: -7.8%; D3 ag: -15.6

Results for CCOC(=O)c1ccc(NC(=O)c2cccn(Cc3ccccc3F)c2=O)cc1 ?
KB-3-1 tox: inactive; KB-V1 MDR tox: 5.8µM*; D3 ag: 10.3

How did CCOC(=O)C1(CCc2ccccc2)CCN(Cc2cccc3c2OCO3)CC1 do in these assays?
KB-3-1 tox: inconclusive; MCF10A rerep: 8.5%; KB-V1 MDR tox: inactive; D3 antag: -81.0*; SW480 rerep: inconclusive; D3 ag: -26.3

What do the screens show for `CC1CCC(NC(=O)c2cc3c(=O)n(C)c4ccccc4c3n2C)CC1` (configuration not stated)?
KB-3-1 tox: inactive; MCF10A rerep: inconclusive; KB-V1 MDR tox: inactive; D3 antag: -13.8; SW480 rerep: -4.6%; D3 ag: -6.2

What do the screens show for `C#C[C@]1(O)CC[C@H]2[C@@H]3CCC4=Cc5nc6nc7ccccc7n6cc5C[C@]4(C)[C@H]3CC[C@@]21C`?
KB-3-1 tox: inactive; MCF10A rerep: inconclusive; KB-V1 MDR tox: inconclusive; D3 antag: 0.0; SW480 rerep: 7.94µM*; D3 ag: -56.0

Results for C[C@H]1CCC/C=C/C2C[C@H](O)CC2[C@H](O)/C=C/C(=O)O1 (some centres not stated) ?
KB-3-1 tox: 0.0259µM*; MCF10A rerep: 0.259µM*; KB-V1 MDR tox: 0.411µM*; D3 antag: 5.4; SW480 rerep: inconclusive; D3 ag: 23.8

Results for Nc1c(C(=O)NCC2CCCO2)c2nc3ccccc3nc2n1Cc1ccco1 (configuration not stated) ?
KB-3-1 tox: inactive; MCF10A rerep: 2.59µM*; KB-V1 MDR tox: inactive; D3 antag: 9.6; SW480 rerep: 13µM*; D3 ag: 4.4

What do the screens show for `CN1CCN(Cc2nc3ccccc3c(=O)[nH]2)CC1`?
KB-3-1 tox: inactive; MCF10A rerep: -2.6%; KB-V1 MDR tox: inactive; D3 antag: -18.7; SW480 rerep: -0.4%; D3 ag: 0.0

What do the screens show for `Cc1cc([N+](=O)[O-])c2ccccc2[n+]1[O-]`?
KB-3-1 tox: 0.92µM*; MCF10A rerep: 16.4µM*; KB-V1 MDR tox: 0.517µM*; D3 antag: inconclusive; SW480 rerep: 14.6µM*; D3 ag: -17.2

Results for [Hg+][c]1ccccc1 ?
KB-3-1 tox: inconclusive; MCF10A rerep: 51.1%; KB-V1 MDR tox: inconclusive; SW480 rerep: 10.6µM*
